High-throughput results deposited in PubChem BioAssay by National Center for Advancing Translational Sciences (NCATS).
Shown are actives, neighbours in structure and some others; about 4.2% of the full set was active somewhere.
Sfp PPTase inh: Sfp phosphopantetheinyl transferase inhibition; Q9F4F7; Biochemical Sfp PPTase activity, qHTS; 310,000 compounds, 3.5% hits; Potency, µM, actives largely listed as inhibitors;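 note: the enzyme is Sfp with the accession as filed and its product quenches rhodamine fluorescence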
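Sfp 15 nM + cpd, 15 min RT; start w/ rhodamine-CoA 5 uM, BHQ-2-YbbR 12.5 uM (final); 50 mM Hepes pH 7.6, 10 mM MgCl2, 0.01% NP-40, 0.01% BSA; read 525/598 nm at 0 and 30 min.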
PLK1 PBD inh: blocks phosphopeptide binding to human PLK1 polo-box domain; P53350; Plk1 PBD binding of FITC phosphopeptide, fluorescence polarization; Potency, µM, most hits filed as inhibitors; 360,000 compounds, 2.8% hits; AID 720504; note: series mostly up to about 57 µM; nearly all actives have a fitted effect of over 65% in size
VDR inh: blocks the human vitamin D receptor; Potency, µM, actives largely listed as inhibitors; 400,000 compounds, 0.93% hits; P11473; VDR-SRC2-3 peptide fluorescence polarization, 2 h
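Inhibition of the VDR/SRC2-3 peptide interaction is quantified by fluorescence polarization. Compounds (23 nl, pintool) incubate with the reagents for 2 hours at ambient room temperature.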
ALOX12 inh: inhibitors of human 12S-lipoxygenase ALOX12 | P18054 | purified 12hLO, xylenol orange hydroperoxide absorbance | Potency, µM (titrated, usually from 108 µM), usual class: inhibitors | 580,000 compounds, 1.1% hits | AID 1671190
Target sequence (P18054 whole entry, looked up): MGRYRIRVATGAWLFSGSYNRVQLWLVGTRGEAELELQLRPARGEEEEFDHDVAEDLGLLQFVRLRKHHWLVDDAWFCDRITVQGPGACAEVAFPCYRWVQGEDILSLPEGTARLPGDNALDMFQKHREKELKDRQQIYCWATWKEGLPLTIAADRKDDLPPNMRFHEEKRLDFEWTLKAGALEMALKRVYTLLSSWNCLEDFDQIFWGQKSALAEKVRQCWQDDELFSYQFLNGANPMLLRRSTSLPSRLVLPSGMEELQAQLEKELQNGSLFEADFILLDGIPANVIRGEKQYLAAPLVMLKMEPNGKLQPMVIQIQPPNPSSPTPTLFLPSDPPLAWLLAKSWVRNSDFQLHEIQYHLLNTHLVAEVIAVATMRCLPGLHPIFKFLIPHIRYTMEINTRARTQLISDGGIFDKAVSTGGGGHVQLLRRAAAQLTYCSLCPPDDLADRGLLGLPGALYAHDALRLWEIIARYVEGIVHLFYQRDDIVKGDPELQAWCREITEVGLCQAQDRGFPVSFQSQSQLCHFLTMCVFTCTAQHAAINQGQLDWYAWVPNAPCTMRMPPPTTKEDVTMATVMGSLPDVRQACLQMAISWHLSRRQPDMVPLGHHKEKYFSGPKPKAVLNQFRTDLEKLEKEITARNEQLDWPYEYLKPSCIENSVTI
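Purified human 12hLO at 150 nM in 25 mM Hepes, 0.01% Triton X-100, pH 7.0, preincubated 15 min at room temperature with compound. Reaction started with 40 uM arachidonic acid, 30 min at room temperature. Hydroperoxide measured by Fe-xylenol orange, 573/405 nm absorbance ratio.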
Hits are given with their value; – = inactive; ? = inconclusive; · = no result given; ! = not active in a repeat; [ ] = remark or other dose. Calls come from the whole dose curve; as a rule, active = well fitted curve in the direction sought with a large enough effect; inconclusive = small, poorly fitted or top-dose-only effect, or another doubt; inactive = no such curve, though single readings can be large; an effect the other way counts as inactive or inconclusive.

SMILES	Sfp PPTase inh	PLK1 PBD inh	VDR inh	ALOX12 inh
O=C(O)c1cnc(-c2ccccc2)nc1Sc1cccc(Cl)c1	–	29.9µM	–	–
CCc1ccc(NC(=O)Nc2ccc3sc(NC(C)=O)nc3c2)cc1	·	·	·	7.08µM
CC1=NN(c2ccc(C)cc2)C(=O)/C1=C/c1ccc(-c2cc([N+](=O)[O-])ccc2O)o1	–	?	–	20µM
O=C(NCc1cccnc1)C1CC(c2ccccc2O)=NO1 (stereo not given)	–	–	–	–
NCCSSCCN	44.7µM!	?	25.1µM	–
CCC(C)Nc1nc(-c2c[nH]c3ccccc23)cs1 (stereo not given)	?	–	?	50.1µM
NS(=O)(=O)c1ccc(Nc2nc(-c3ccc(F)cc3)cs2)cc1	–	–	–	40µM
O=C(N/N=C/c1coc2ccccc2c1=O)c1cc(Br)c(O)c(Br)c1	–	?	?	–
O=C(Nc1cccnc1)Nc1ccc(Br)cc1Cl	–	–	–	16µM
CN(C)CCC(=O)c1ccc2c(c1)OCO2	–	19µM	79µM	?
c1ccc(COc2ccc(CN3CCN(C4CCNC4)CC3)cc2)cc1 (stereo not given)	·	·	·	–
C=C1C(=O)OC2CC1C(OC(C)=O)CC(C)=CCCC(C)=CCCC2(C)O (stereo not given)	·	·	·	–
CC(C)(C)c1ccc(C(=O)NC(=S)NCC2CCCO2)cc1 (stereo not given)	–	–	–	7.94µM
COc1ccc([N+](=O)[O-])cc1COc1ccc2c(-c3ccccc3)cc(=O)oc2c1	–	–	–	–
Cc1cc(Cl)c(C)c(S(=O)(=O)N2CCN(CC(=O)N3CCOCC3)CC2)c1Cl	·	–	–	–
O=C(O)c1cc2ccc(Br)cc2[nH]1	·	·	·	18µM
COc1ccc(OC)c2sc(N(CCN(C)C)C(=O)c3cc(Cl)sc3Cl)nc12	56µM	–	–	–
O=C(N/N=C1\CC2CCC1C2)c1sc2ccccc2c1Cl (stereo not given)	·	·	·	–
Cc1ccc(-c2nnc(SCC(=O)Nc3cccnc3Cl)n2N)cc1	·	–	–	–
Cc1ccc(CNC(=O)c2ccc(CSCc3ccc(Cl)cc3)o2)cc1	·	·	–	?
Cc1ccccc1-n1c(-c2ccncc2)n[nH]c1=S	?	–	–	–
Cc1ccc(N=Cc2cccc(O)c2O)c(C)c1	3.5µM	·	20µM	–
COc1ccc(NC(=O)COC(=O)/C=C/C(=O)OCC(=O)Nc2ccc(OC)c(Cl)c2)cc1Cl	79µM	–	–	–
COc1ccc(CNS(=O)(=O)c2ccc(F)cc2Br)cc1	·	–	–	?
O=C(NCc1ccc2c(c1)OCCO2)N1CCN(S(=O)(=O)c2cc(F)ccc2F)CC1	·	·	·	–
SMILES	Sfp PPTase inh	PLK1 PBD inh	VDR inh	ALOX12 inh
CCN(CC)S(=O)(=O)c1cc(C(=O)Nc2cc(Cl)ccc2N2CCN(C)CC2)ccc1Cl	50µM	–	–	–
COc1ccc(NC(=O)c2cc(S(=O)(=O)N3CCCC3)ccc2OC)cc1	–	17µM	–	–
O=C1CCNc2ccc(-c3ccccc3)cc21	?	9.47µM	–	–
C/C(=N\NC(=O)c1cc2c(s1)CCC(C)C2)c1ccncc1 (stereo not given)	–	–	–	1.8µM
COc1ccc(C(=O)N2CCCC(N3CCN(c4ccccc4F)CC3)C2)c(OC)n1 (stereo not given)	–	30µM	?	–
Cc1ccccc1C(=O)Nc1ccccc1N1CCN(C(=O)c2ccccc2)CC1	–	–	–	–
CN(C)c1nc(-c2ccoc2)nc2ccccc12	50.1µM	·	?	?
CCN(CC)CCNC(=O)CN1C(=O)c2cccnc2Oc2ccc(C)cc21	·	·	–	–
CCOC(=O)CNC(=O)Cn1cnc2c(oc3ccccc32)c1=O	–	–	–	–
Cn1c(=O)n(CC#N)c2ccccc21	–	–	–	–
CC(C)(C)c1ccc(C(=O)NC(=S)NCc2ccco2)cc1	–	–	–	14.1µM
CC(=O)N1CCc2nc(C)nc(-c3ccc(O)cc3)c2C1	·	·	·	–
Cc1nc2sc(C(c3ccco3)N3CC(C)OC(C)C3)c(O)n2n1 (stereo not given)	25µM	–	–	–
C=CCOC(=O)c1ccc(-n2cncn2)nc1	–	–	–	–
CN(C)c1ccc(-c2nc3ccccc3n2C)cc1	?	27µM	–	–
CC1CC(C)(C)NC(=S)N1CCC(=O)N1CCc2ccccc21 (stereo not given)	–	–	–	?
NC(=O)c1cc(Cl)ccc1OCC(F)(F)F	·	·	·	–
Cc1ccc(OCC(=O)Nc2ccc3c(c2)nc2n3CCOC2)cc1	–	–	–	–
Cc1nc(Nc2cnc(/C=C/c3cc(C(=O)Nc4cccc(C(F)(F)F)c4)ccc3C)cn2)cc(N2CCNCC2)n1	50µM	–	–	·
CC1CCc2sc(C(=O)NCc3ccc(F)cc3)cc2C1 (stereo not given)	–	–	–	–
CN(C)c1ccc(C(=O)NCC2CCN(c3cc(-c4ccc(Cl)cc4)[nH]n3)CC2)cc1	·	·	·	–
CC(C)(C)NC(=O)COC(=O)c1ccc2ccccc2n1	·	·	·	–
COc1ccc(C(=O)N/N=C/c2cc3ccccc3[nH]c2=S)cc1	–	15µM	–	?
NS(=O)(=O)c1ccc(Nc2ccc([N+](=O)[O-])cc2[N+](=O)[O-])cc1	·	·	·	–
COc1ccccc1C(O)c1nc(Nc2ccc(Cl)cc2)n[nH]1 (stereo not given)	·	·	·	–
SMILES	Sfp PPTase inh	PLK1 PBD inh	VDR inh	ALOX12 inh
CC(C)=CCC1C(=O)N(c2ccccc2)N(c2ccccc2)C1=O	–	·	25µM	·
COc1ccc2c3c([nH]c2c1)C1CC2C(CC(O)C(OC)C2CO)CN1CC3 (stereo not given)	–	–	–	–
Cc1cc(C(=O)CN2CCN(CC(=O)Nc3cccc(F)c3)CC2)c(C)n1C1CC1	·	–	–	?
Cc1c(Cc2ccccc2)sc(NC(=O)/C=C/c2cccc3ccccc23)c1C(N)=O	–	7.52µM	?	–
Cc1cc(C(=O)CN2C(=O)NC(c3ccccc3)(c3ccccc3)C2=O)c(C)n1Cc1ccccc1	–	–	–	–
CCOc1ccc(CNn2cnnc2)cc1	–	27µM	?	–
CN(Cc1ccccc1)C(=O)Nc1c(Cl)cccc1Cl	·	–	·	–
COc1ccccc1C(=O)N1CCC(N2CCN(c3ccccc3OC)CC2)CC1	89µM	–	–	?
CCOc1cc(/C=N/Nc2ccc(S(=O)(=O)Nc3ccccc3C(=O)O)cc2[N+](=O)[O-])cc(Cl)c1O	·	7.52µM	·	35.5µM
COc1ccc(C2=Nn3c(C)nnc3SC2)cc1	–	–	–	?
COc1cccc(NC(=S)N/N=C2/CCCCc3ccccc32)c1	–	–	–	45µM
O=C(Cc1ccccc1)Nc1ccc2c(c1)OC1(CCCC1)O2	·	–	–	–
CCc1ccccc1N/C=C(\C#N)c1nc(-c2ccc(C)cc2C)cs1	·	·	·	–
C=CCNC(=S)N1CCN(Cc2ccc3c(c2)OCO3)CC1	18µM	–	–	?
CC1(C)Cc2ccccc2C(COc2ccccc2)=N1	–	27µM	–	–
O=C(Nc1sc2c(c1C(=O)c1ccc(Cl)cc1)CCCC2)c1cccnc1	31.6µM	–	–	?
